# Measured values as given in PubChem BioAssay.
# Where “and” joins values, the source holds several entries; their conditions need not be identical. Equal values may be shown once.
# Target: Calmodulin-1 (Homo sapiens) (UniProt P0DP23)
# Assay: calcium-bound CALM1 binders on microarrays, profiling panel, artefact control for SMM control-protein annotation, biochemical, small-molecule microarray, Cy5-labelled CALM1, plus calcium (AID 1112);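 note: score merges spot fluorescence with signal to noise from triplicate slides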
# Conditions: Cy5-CALM1 binding fluorescence, higher = more signal
row,SMILES,composite z-score
1,COC(=O)C1=C(C)N(Cc2ccccc2)[C@]23O[C@](C(=O)OC)(C(=O)N2[C@@H]1c1ccccc1)[C@@H](C(=O)OC)[C@H]3C(=O)OC,-0.636 and -0.505
2,C=C[C@H](C)[C@@H](O)c1ccc(OCCO)cc1,0.717 and 0.1
3,C=CCN(CCCC)C(=O)C1N(c2c(Cl)cccc2CO)C(=O)C2C(C(=O)O)C3C=CC21O3 (stereo not given),0.713 and -0.0889
4,CCCNC(=O)OC[C@H]1O[C@H](CCON=C(C)CCN2CCc3nc(-c4ccccc4)c(-c4ccccc4)cc3C2)C=C[C@@H]1Oc1ccc(OC)cc1,-0.0536
5,COC(=O)c1c2oc(c1C(=O)OC)C(=O)N[C@@H](Cc1ccccc1)Cn1cc(nn1)C1(CCCCC1)NC(=O)N[C@H](CO)CC2,0.0102 and -0.607
6,C=CCN(Cc1ccccc1)C(=O)C(c1cccs1)N(C(=O)/C=C\C(=O)O)c1ccc(CCO)cc1 (stereo not given),0.204 and -0.257

# System: not listed separately
# Assay: small-molecule microarray binders of probe aWnt5a, primary screen, biochemical, biotinylated probe, 635/667 nm fluorescence (AID 1113);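 note: score merges 667 nm fluorescence intensity with signal-to-noise per printed feature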
# Conditions: higher = more signal
row,SMILES,composite z-score
1,C[N+](C)(C)CCCCNC(=O)[C@H]1C[C@H]2C(=O)N[C@@H](CCCC[N+](C)(C)C)C(=O)N2[C@H]1c1ccc(O)cc1,-0.0685 and -0.0643
2,CO[C@@H]1COC(=O)[C@H](Cc2ccccc2)NC(=O)CC=C[C@@H](C)[C@H](OC)COC(=O)[C@@H](C)NC(=O)CC=C[C@H]1C,-0.1 and -0.22
3,CCOC(=O)c1ccc(NC(=O)O[C@H]2[C@H](OC(=O)Nc3ccccc3)[C@H](OC(=O)Nc3ccccc3)[C@@H](OC)O[C@@H]2CO)cc1,0.0438 and -0.0417
4,CC(C)OC(=O)C=C1C[C@@H](c2ccccc2)O[C@@H](c2ccccc2)O1,0.166 and 0.0915
5,C=CCN(C(=O)C1N(CCOCCO)C(=O)C2C(C(=O)O)C3C=CC21O3)c1ccc(OC)cc1 (stereo not given),-0.2 and -0.214
6,CCCC[C@@H]1CN2[C@H](c3ccc(Br)cc3)[C@@H](C)CC[C@H]2C(=O)O1,-0.232 and -0.104
7,COC(=O)[C@@]1(Cc2ccc(OC)cc2)[C@H]2c3cc(C(=O)N(C)C)n(Cc4ccc(O)c(OC)c4)c3C[C@H]2CN1C(=O)c1ccccc1,-0.208 and 0.201
8,CCOC(=O)NN=C1C[C@@H](O)[C@@H](O)[C@@H]2[C@@H]3C(=O)N(Cc4ccc5c(c4)OCO5)C(=O)[C@@H]3CC[C@@H]12,-0.006
9,C=CCN(CCCC)C(=O)C(c1cccs1)N(CCOCCO)C(=O)/C=C\C(=O)O (stereo not given),-0.193 and -0.096
10,C=CCN(CCCCC)C(=O)C(c1cccs1)N(C(=O)/C=C\C(=O)O)c1c(Cl)cccc1CO (stereo not given),-0.228 and -0.348
11,CC(CO)N1C(=O)[C@@H]2C3C(=O)OCCC=C[C@H]3OC23C=CCN(c2ccc4ccccc4c2)C(=O)[C@@H]13 (stereo not given in full),-0.203 and -0.183
12,C=C[C@@H](C)[C@@H](O)c1ccc(O)c2ccccc12,-0.146 and -0.236
13,C=CCN(C(=O)C1N(CCCCCCO)C(=O)C2C(C(=O)O)C3C=CC21O3)c1ccc(OC)cc1 (stereo not given),-0.224 and -0.124
14,CC[C@@H]1C(Sc2ccccc2)C(C(=O)O)[C@H](c2ccc(C)cc2)N1S(=O)(=O)c1ccc(C)cc1 (stereo not given in full),0.138 and 0.155
15,CC(C)=NO[C@@H](C)c1cc(-c2c(C)cc(C)cc2C)no1,-0.152
16,C[N+](C)(C)CCCCCCNC(=O)[C@H]1C[C@H]2C(=O)N[C@@H](CCCC[N+](C)(C)C)C(=O)N2[C@H]1c1ccc(O)cc1,-0.13 and -0.14
17,C=CCN(C(=O)C(c1cccs1)N(C(=O)/C=C\C(=O)O)c1ccc(CCO)cc1)C(C)(C)C (stereo not given),-0.148 and -0.27
18,C=C[C@@H](OC)[C@H](O)c1ccc(OC)c(O)c1,-0.293 and -0.208
19,C#CCCCON=C1C[C@@H](O)[C@@H](O)[C@@H]2[C@@H]3C(=O)N(C4CCCCC4)C(=O)[C@@H]3CC[C@H]12,0.454
20,CC(C)N1CC=CC23O[C@@H]4C=CCCOC(=O)C4[C@H]2C(=O)N(C(C)CO)[C@@H]3C1=O (stereo not given in full),-0.26 and -0.152

row,SMILES,composite z-score
1,CCOC(=O)[C@@H]1CC=C2CC1C(=O)N1CCC[C@@H]1[C@H]2O[Si](C)(C)C(C)(C)C (stereo not given in full),-0.0512 and -0.252
2,C=CCN(CCCC)C(=O)C(c1cccs1)N(C(=O)/C=C\C(=O)O)c1ccc(CCO)cc1 (stereo not given),-0.13 and -0.262
3,COC(=O)[C@H](C)NC(=O)CCC1CC(OC(=O)NCCc2ccc(F)cc2)CC2(CCCC(COC(=O)NCCCN3CCCC3=O)O2)O1 (stereo not given in full),-0.172
4,C[C@@H]1CC[C@@H](C(=O)O)N[C@H]1c1ccc(-c2ccco2)cc1,-0.096
5,CCOC(=O)C[C@H]1[C@H](OC(=O)c2ccccc2-c2ccccc2)[C@@H](NC(=O)c2ccccc2)c2cc(OCCCO)ccc2N1C(=O)c1ccc2ccccc2n1,0.0324 and -0.108
6,COC(=O)C1=C(C)N(Cc2ccccc2)C2=C3C(=O)N(C)C(=O)[C@@H]3[C@@](O)(C(=O)OC)C(=O)N2[C@@H]1c1ccccc1,-0.124 and -0.0735
7,CC(C)CON=C1C[C@@H](O)[C@@H](O)[C@@H]2[C@@H]3C(=O)N(c4cccc(Oc5ccccc5)c4)C(=O)[C@@H]3CC[C@H]12,-0.0269
8,C=C[C@@H](OC)[C@H](O)c1ccc(OCCO)cc1,-0.298 and -0.242
9,CC(CO)N1C(=O)[C@@H]2C3C(=O)OCCC=C[C@H]3OC23C=CCN(c2ccc(Cl)cc2)C(=O)[C@@H]13 (stereo not given in full),-0.0346 and -0.152
10,C=CCN(CCCCC)C(=O)C1N(CCOCCO)C(=O)C2C(C(=O)O)C3C=CC21O3 (stereo not given),-0.276 and -0.328
11,C=CCN(C(=O)C1N(CCCCCCO)C(=O)C2C(C(=O)O)C3C=CC21O3)C(C)(C)C (stereo not given),-0.348 and -0.364
12,COC(=O)C1=C(C)N(Cc2ccccc2)C2=C(C(C)=O)C[C@@](O)(C(=O)OC)C(=O)N2[C@@H]1c1ccccc1,-0.0512 and -0.18
13,C=CCN(C(=O)C(c1cccs1)N(CCOCCO)C(=O)/C=C\C(=O)O)C(C)(C)C (stereo not given),-0.154 and -0.239
14,COC(=O)C1=C(C)N(Cc2ccccc2)[C@]23O[C@](C(=O)OC)(C(=O)N2[C@@H]1c1ccccc1)[C@@H](C(=O)OC)[C@H]3C(=O)OC,-0.173 and -0.16
15,C=C[C@H](C)[C@@H](O)c1ccc(OCCO)cc1,-0.261 and -0.252
16,C=CCN(CCCC)C(=O)C1N(c2c(Cl)cccc2CO)C(=O)C2C(C(=O)O)C3C=CC21O3 (stereo not given),-0.144 and -0.0894
17,CCCNC(=O)OC[C@H]1O[C@H](CCON=C(C)CCN2CCc3nc(-c4ccccc4)c(-c4ccccc4)cc3C2)C=C[C@@H]1Oc1ccc(OC)cc1,-0.0535
18,COC(=O)c1c2oc(c1C(=O)OC)C(=O)N[C@@H](Cc1ccccc1)Cn1cc(nn1)C1(CCCCC1)NC(=O)N[C@H](CO)CC2,-0.0403 and -0.0924
19,C=CCN(Cc1ccccc1)C(=O)C(c1cccs1)N(C(=O)/C=C\C(=O)O)c1ccc(CCO)cc1 (stereo not given),-0.243 and -0.252
